About 1,400 (58%) of roughly 2,400 compounds were called active.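 How the source made its calls: active means inhibition of 30% or more at any tested dose; inconclusive means primary hits over the limit that were never retested; inactive means the rest.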 So high a share suggests a set chosen from earlier hits. The list shows a part of the results.
experiment: ADP Hunter readout inhibition without MgcRacGAP – biochemical, coupled enzyme counter-screen, artefact control for MgcRacGAP inhibitor project, dose response (AID 624351); settings: fluorescence, no MgcRacGAP; series mostly up to 80 µM; inhibition: at the top concentration;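 further: signal is the ADP detection kit reading of free GDP without any GAP enzyme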;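 on inhibition: 0% = median positive control wells and 100% = median negative control wells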

SMILES | inhibition | IC50
CCOC(=O)c1c(N)sc2c(O)c(Br)ccc12 |  | 58.1 µM (active)
Cc1ccc(NCc2ccco2)cc1C | -4.65% (inactive) | 
Cc1cc(=O)[nH]c2c(N=Nc3ccc(O)cc3)c(N)nn12 |  | 13.2 µM (active)
COCc1cc(C)nc(OCC(=O)N/N=C/c2ccc(O)cc2)c1C#N |  | 79.7 µM (active)
O=C(Nc1ccc(C2=NCCN2)cc1)c1ccc(C(=O)Nc2ccc(C3=NCCN3)cc2)c(Cl)c1 | 6.39% (inactive) | 
CCC1(c2ccccc2)NC(=O)N(CC(=O)Nc2ccc(N3CCCC3)cc2C)C1=O (stereo not given) | 27.8% (inactive) | 
O=C(/C(=C/c1ccccc1)n1cncn1)c1ccc(Cl)cc1Cl | -3.68% (inactive) | 
O=C(CNCc1cccs1)Nc1ccc(N2CCCCCC2)cc1 | 19.7% (inactive) | 
COc1cc(/C=N/Nc2nn3cnnc3c3ccccc23)ccc1O |  | 58.4 µM (active)
C=CCc1cccc(C=Nc2cc(Br)ccc2O)c1O |  | 16.2 µM (active)
Cc1c(NC(=O)CNCc2ccc3c(c2)OCO3)c(=O)n(-c2ccccc2)n1C | 6.4% (inactive) | 
COc1cccc2c1C(=O)c1c(O)c3c(c(O)c1C2=O)C[C@@](O)(C(=O)CO)C[C@@H]3OC1CC(N)C(O)C(C)O1 (stereo not given in full) | 10.3% (inactive) | 
O=C(N/N=C/c1ccc(O)cc1)Nc1cccc2nsnc12 |  | 61.4 µM (active)
COc1ccc(CN2CCC(C(N)=O)CC2)cc1OCc1ccccc1 | 18.9% (inactive) | 
COCCNC(=O)Cn1cc(/C=N/NC(=O)c2ccc(Oc3ccc(O)cc3)cc2)c2ccccc21 |  | 44.8 µM (active)
COc1ccc(/C=C2\C(=O)NC(=O)c3ccccc32)cc1OC | -4.57% (inactive) | 
CC1=NN(C(N)=S)C(=O)C1N=Nc1ccc(O)cc1 (stereo not given) |  | 19.5 µM (active)
O=C(c1ccc(OCCN2CCCCC2)cc1)c1c(-c2ccc(O)cc2)sc2cc(O)ccc12 |  | 31.6 µM (active)
CC1CCCC(N2CCN(C(=O)c3ccc([N+](=O)[O-])cc3)CC2)C1 (stereo not given) | -14.3% (inactive) | 
Cc1ccc2nc(/C(C#N)=C/c3ccc(O)c(O)c3)[nH]c2c1 |  | 26.8 µM (active)
Cc1cnc(NC(=O)CN2CCN(c3ccccc3F)CC2)s1 | 18.6% (inactive) | 
Cc1cc(SCC(=O)c2ccc(O)c(O)c2)nc2ccccc12 |  | 58.9 µM (active)

SMILES | inhibition | IC50
Nc1ccccc1Nc1cccc(C(F)(F)F)c1 |  | 78.3 µM (active)
O=C(NC(NC(=S)Nc1ccc(Cl)c(Cl)c1)C(Cl)(Cl)Cl)c1ccco1 (stereo not given) | 3.1% (inactive) | 
O=c1c(O)c(-c2ccc(O)c(O)c2)oc2cc(O)ccc12 |  | 52.8 µM (active)
Cc1ccc(/C=N/n2c(-c3cccnc3)n[nH]c2=S)s1 |  | 43.8 µM (active)
Nc1ccc(N2CCCCC2)c(Cl)c1 |  | 37.9 µM (active)
CC(C)N(CCNCC(O)COc1ccc(C(C)(C)c2ccccc2)cc1)C(C)C (stereo not given) | 17.9% (inactive) | 
CSc1ccc(CN2CCC(C(=O)NCc3ccc(C)cc3)CC2)cc1 | 21.7% (inactive) | 
CCOCCCn1c(=O)c2ccccc2n2c(=S)[nH]nc12 |  | 16.1 µM (active)
C=CCn1c(CNc2ccccc2)nnc1SCC(=O)N/N=C/c1ccc(O)cc1O |  | 79.7 µM (active)
CCN(CC)c1ccc(S(=O)(=O)N2CCOCC2)cc1NC(=O)CN1CCN(Cc2ccccc2)CC1 | 21.5% (inactive) | 
Cc1ccc(S(=O)(=O)Oc2ccc(/C=C3/C(=N)N4C(=NC3=O)SN=C4S(C)(=O)=O)cc2)cc1 | 4.36% (inactive) | 
CCOc1ccc(C2NC(=O)C(C#N)=C(S)N2c2ccc(OC)cc2)cc1OC (stereo not given) | 2.78% (inactive) | 
CN(C)c1ccc2cc(S(=O)(=O)O)cc(O)c2c1 |  | 75 µM (active)
CCOc1cc(NC(=O)c2ccccc2C(=O)O)c(OCC)cc1NC(=O)c1ccccc1F |  | 65.3 µM (active)
S=c1[nH]cc2cnccn12 |  | 72.1 µM (active)
Cc1cc(Cl)c(OCCOCCN2CCN(C)CC2)c(Br)c1 | 24.2% (inactive) | 
COc1ccccc1N1CCN(CCCOc2ccc(F)cc2)CC1 | 19.5% (inactive) | 
CN1CCC(N(C)CC(=O)Nc2ccc3c(c2)OC(F)(F)O3)CC1 | 24.9% (inactive) | 
COc1ccc(OC)c(CN2CCN(Cc3ccc(OC)c(OC)c3OC)CC2)c1 | 28.4% (inactive) | 
Cc1[nH]n(-c2ccccc2)c(=O)c1/C=N/N(C)c1ccccc1 |  | 15 µM (active)
Cc1cc(OCc2nc3ccccc3s2)ccc1N |  | 63.7 µM (active)
COc1cc2nc(=S)n3[nH]c(CCn4nc(C)cc4C)nc3c2cc1OC |  | 19.6 µM (active)

SMILES | inhibition | IC50
Cc1cccc(-c2n[nH]c(=S)n2/N=C/c2ccco2)c1 |  | 78.9 µM (active)
N=C(N)c1ccc(N=Nc2c(O)ccc3c2[nH]c2ccccc23)cc1 |  | 18 µM (active)
CN(C)S(=O)(=O)c1cccc(NC(=O)CNCC2CCCCC2)c1 | 15% (inactive) | 
Cc1ccc(N2C(N)=C(C#N)C3(C(=O)N(C)c4ccccc43)C3=C2CC(C)(C)CC3=O)cc1Cl (stereo not given) | 1.04% (inactive) | 
CCOC(=O)c1c(N)sc2c1CCS(=O)(=O)C2 | 6.6% (inactive) | 
COC(=O)c1ccc(CNC(=O)COC(=O)/C=C/c2ccc(O)c(OC)c2)cc1 |  | 31 µM (active)
Cc1ccc(/C=C2/C(=O)ON=C2c2ccccc2)o1 | -8.72% (inactive) | 
Nc1cc(C(F)(F)F)ccc1N1CCOCC1 |  | 30.2 µM (active)
COc1ccc(O)c(C(c2c(C)[nH][nH]c2=O)c2c(C)[nH][nH]c2=O)c1 | -23.8% (inactive) | 
COc1ccc(N2CCN(C(=O)CCCn3c(=O)c4cccn4c4cccnc43)CC2)cc1 | 23.6% (inactive) | 
CCc1ccc(O)c(N=Cc2ccccc2O)c1 |  | 37.4 µM (active)
OCCNCCSc1nc(C2CCCCC2)n(-c2ccccc2Cl)n1 | 13.2% (inactive) | 
COc1ccc(/C=N/Nc2nc(N3CCCC3)nc(N3CCCC3)n2)cc1O |  | 71.1 µM (active)
COc1ccc(CN2CCCN(C)CC2)c(OC)c1C | 16.2% (inactive) | 
CCOC(=O)c1[nH]c2ccccc2c1NC(=S)Nc1ccccc1 |  | 45.1 µM (active)
Oc1ccc(/C=N/Nc2cc(N3CCOCC3)nc(N3CCOCC3)n2)cc1 |  | 49.2 µM (active)
COc1cc(/C=C2\SC(=S)N(NC(=O)c3ccc(O)cc3)C2=O)ccc1O |  | 79.5 µM (active)
COc1cc(C=c2c3ccccc3n3c2cc(-c2ccccc2)[n+]3C)cc(OC)c1OC | 2.94% (inactive) | 
NC(CSS(=O)(=O)O)=NCCC12CC3CC(CC(O)(C3)C1)C2 | 3.73% (inactive) | 
O=S(=O)(c1ccc2ccccc2c1)N1CCN(c2ccc(O)cc2)CC1 |  | 39.5 µM (active)
CN(C)c1ccc(N=Cc2nc(-c3ccccc3)oc2OC(=O)c2ccccc2)cc1 | 12% (inactive) | 

From PubChem BioAssay AID624351 (Southern Research Specialized Biocontainment Screening …, 2012)
